High-throughput results deposited in PubChem BioAssay by National Center for Advancing Translational Sciences (NCATS).
AMA1-RON2 inh: qHTS for Inhibitors of AMA1-RON; Towards Development of Antimalarial Drug Lead: Primary Screen; Plasmodium falciparum AMA1 (3D7) - RON2 peptide interaction; AlphaScreen AMA1-biotinylated RON2 peptide binding; Potency, µM (titrated, usually from 58.2 µM), most hits filed as inhibitors; 0.2% of 360,000 active; AID 720542, 2013; note: nearly all actives have a fitted effect of over 45% in size
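AMA1 (3D7) with his tag at 25 nM final met compounds first, then biotinylated RON2 peptide at 25 nM; detection used donor plus acceptor beads, 10 µg/mL apiece, read by AlphaScreen after 30 min at room temperature.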
Pf growth 96h: Primary qHTS for delayed death inhibitors of the malarial parasite plastid, 96 hour incubation | Potency, µM (highest dose often 28.7 µM), actives largely listed as inhibitors | 6.9% of 320,000 active | P. falciparum luciferase reporter growth, 96 h | AID 504834, 2011
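P. falciparum expressing integrated firefly luciferase, in erythrocytes at 2% hematocrit, 0.05% parasitemia, incubated with compounds 96 h at 37 C, 5% CO2. Growth inhibition read as loss of luminescence; two-generation exposure targets delayed-death apicoplast inhibitors.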
SARS PLpro yeast: qHTS of Yeast-based Assay for SARS-CoV PLP | Potency, µM (doses to about 32.9 µM), usual class: activators | AID 485353, 2010 | 0.19% of 330,000 active | S. cerevisiae expressing SARS-CoV PLpro, growth rescue; calls by dose curve; note: nearly all actives have a fitted effect of over 55% in size
Pf growth 48h: Primary qHTS for delayed death inhibitors of the malarial parasite plastid, 48 hour incubation | 5.9% of 310,000 active | AID 504832, 2011 | P. falciparum luciferase growth in erythrocytes, 48 h | Potency, µM (highest dose often 28.7 µM), actives largely listed as inhibitors
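Cell-based growth assay: transgenic P. falciparum expressing firefly luciferase, cultured in red cells within RPMI 1640 containing 0.5% w/v Albumax, 24 mM bicarbonate and gentamycin. A drop in luciferase activity indicates inhibition.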
Shiga inhibitor: A qHTS for Small Molecule Inhibitors of Shiga Toxin. Vero cells, Shiga toxin protein synthesis inhibition reporter. inhibition, % at 38.7 µM. 9.2% of 290,000 active. AID 2315, 2010; in the data active = inhibition mostly above about 28%, no sharp cut-off; inactive = mostly below about 43%
CHX counter-1: Cycloheximide Counterscreen for Small Molecule Inhibitors of Shiga Toxin; cell reporter, cycloheximide protein synthesis inhibition counterscreen; AID 2314, 2010; 12% of 300,000 active; max response, %; in the data active = max response mostly above about 13%, no sharp cut-off; inactive = mostly below about 14%; note: read at 38.3 µM for the half of the compounds with a filed dose
CHX counter-2: Cycloheximide Counterscreen for Small Molecule Inhibitors of Shiga Toxin (Confirmatory). Cycloheximide counterscreen, protein synthesis reporter, Shiga toxin assay. shares compounds with Shiga inhibitor. AID 2318, 2010. Potency, µM (top dose mostly 38.3 µM), actives largely listed as activators. 3% of 510 active; calls by dose curve
Each line names hits and unclear results; the compound was inactive in the other large screens (follow-up assays come after a bar, where shown); ! = repeats disagree. In the library only some 19% were active in any assay of this set; here they are far more common. Unless noted, calls come from the whole dose curve; as a rule, active = well fitted curve in the direction sought with a large enough effect; inconclusive = small, poorly fitted or top-dose-only effect, or another doubt; inactive = no such curve, though single readings can be large; an effect the other way counts as inactive or inconclusive.

C=CCNC(=O)c1onc(CSc2cc(C)ccc2C)c1C(=O)O	none
O=C(Cc1cccs1)Nc1ccc(-c2nnc(-c3ccco3)o2)cc1	Shiga inhibitor 49 | CHX counter-2 inconclusive
COC(=O)c1ccc(COc2ccc(C3C4=C(CCCC4=O)Nc4onc(C)c43)cc2)cc1 (stereo not drawn)	Pf growth 96h inconclusive, Pf growth 48h inconclusive, Shiga inhibitor 47.0 | CHX counter-2 inconclusive
O=C(COc1ccc(Br)cc1CNCCc1ccccc1)NCc1ccccc1	Pf growth 96h inconclusive, Pf growth 48h inconclusive, Shiga inhibitor 40 | CHX counter-2 inactive
O=C(Nc1c(C(=O)N2CCN(c3ccccn3)CC2)oc2ccccc12)c1cccc([N+](=O)[O-])c1	Pf growth 48h inconclusive
COc1cc(C(=O)OCC(=O)N2CCOCC2)c([N+](=O)[O-])cc1OC	none
CC(=O)c1cccc(NC(=O)c2ccc(NC(=O)CCS(=O)(=O)c3cccs3)cc2)c1	Pf growth 48h inconclusive, Shiga inhibitor 32.8 | CHX counter-2 inactive
C[C@H](NCc1ccccc1)c1ccccc1	none (no result: AMA1-RON2 inh, Pf growth 96h, SARS PLpro yeast, Pf growth 48h)
COc1ccccc1N1CCN(S(=O)(=O)c2c(C(=O)N3CCOCC3)c(C)n(C)c2C)CC1	none
Cc1cc(C)c2c(n1)SCC(=O)N2CC(=O)Nc1ccc(C)c(C)c1	Shiga inhibitor 16 | CHX counter-2 inactive
CC(=O)Nc1ccc2c(c1)CCCC2	Shiga inhibitor 19.8 | CHX counter-2 inactive
Cc1ccc2nc(-c3ccccc3)cc(C(=O)NCC3CCCO3)c2c1 (stereo not drawn)	Shiga inhibitor 40.2 | CHX counter-2 inactive
COc1ccc(OC)c(C2C3=C(CCCC3=O)Nc3nnnn32)c1 (stereo not drawn)	none
CC(C)(C)C(=O)Nc1ccc(NC(=O)c2ccco2)nc1	none
COC(=O)C(O)(c1ccc(N(C)S(=O)(=O)c2ccccc2)cc1)C(F)(F)F (stereo not drawn)	Pf growth 96h inconclusive, Shiga inhibitor 84 | CHX counter-2 inconclusive
CC(=O)N1CCc2cc(S(=O)(=O)NC(CC(C)C)C(=O)Nc3ccc4c(c3)OCCO4)ccc21 (stereo not drawn)	Shiga inhibitor 79 | CHX counter-2 inactive
Cc1ccsc1C(=O)OCC(=O)NC1CCCC1	none (no result: Shiga inhibitor, CHX counter-1)
CC(C)CNC(=O)c1noc2c1CCCC2	Shiga inhibitor 51 | CHX counter-2 inactive
Cc1cc(C(=O)COC(=O)CNS(=O)(=O)c2ccc3ccccc3c2)c(C)n1-c1ccccc1	Shiga inhibitor active | CHX counter-2 inactive
CC[N+](CC)(CCO)CCCN1C(=O)C2CC=C(Cl)CC2C1=O (stereo not drawn)	Shiga inhibitor 143 | CHX counter-2 inactive
CCCCN1C(=O)C(CC(=O)NCCc2ccccn2)CC(C(=O)N2CCCCCC2)=C1C (stereo not drawn)	none (no result: Pf growth 96h, SARS PLpro yeast, Pf growth 48h, Shiga inhibitor, CHX counter-1)
O=c1c2ccccc2nc(SCc2cccc(F)c2)n1Cc1ccco1	Pf growth 48h inconclusive, Shiga inhibitor 56 | CHX counter-2 inactive
Cc1ccc(NC(=O)c2cnn(-c3ccccc3)c2C)cc1C	none
Cc1ccc(Sc2ccc(NC(=O)CCN3C(=O)NC4(CCCC4)C3=O)cc2)c(C)c1	Pf growth 48h inconclusive (no result: Shiga inhibitor, CHX counter-1)
COc1cc(/C=N/NC(=O)c2cccnc2)ccc1OC(=O)c1ccc([N+](=O)[O-])cc1	Pf growth 96h inconclusive
O=S(=O)(Nc1ccc(-n2cccc2)cc1)c1ccc(Cl)cc1Cl	Pf growth 48h inconclusive
O=C(Nc1ccccc1)c1ccccc1O	Pf growth 48h inconclusive, Shiga inhibitor 59.1 | CHX counter-2 22.5µM
Cc1cc(NC(=O)c2cc(F)c(F)cc2Cl)no1	Shiga inhibitor 35 | CHX counter-2 inactive
COc1ccc(NC(=O)c2cccnc2Nc2ccc(OC)cc2)cc1	Pf growth 96h inconclusive, Shiga inhibitor 42 | CHX counter-2 inactive
CN(C)c1ccc(/C=C/C#N)cc1	Shiga inhibitor 30.7 | CHX counter-2 inactive
COc1ccc(N/C=C(\C#N)c2nc3ccccc3n2C)c(OC)c1	Pf growth 48h inconclusive, Shiga inhibitor 81 | CHX counter-2 inconclusive
O=C(CCS(=O)(=O)c1cccs1)Nc1ccc(C(=O)NCc2cccs2)cc1	Pf growth 48h inconclusive, Shiga inhibitor 28.9 (no result: Pf growth 96h) | CHX counter-2 inactive
Cc1cc(NC(=O)CCC(=O)N(c2ccccc2)C(C(=O)NC2CCCC2)c2ccc(F)cc2)no1 (stereo not drawn)	Pf growth 96h inconclusive
CCCCC(=O)Nc1ccc(NC(=O)C2CC2)nc1	Shiga inhibitor 41 | CHX counter-2 inactive
O=C(Cn1cc2c(n1)CCCCC2)Nc1ccccc1Br	Pf growth 96h inconclusive, Pf growth 48h inconclusive, Shiga inhibitor 73 | CHX counter-2 inactive
Cc1sc2ncnc(SCC(=O)c3ccc4c(c3)OCCO4)c2c1-c1ccccc1	Pf growth 48h inconclusive
Cc1ccc(CNC(=O)C2CCN(S(=O)(=O)c3ccc4c(c3)CC(C)N4C(=O)C3CC3)CC2)cc1 (stereo not drawn)	none
O=C(Cn1nc(-c2ccc(Cl)cc2)ccc1=O)N1CCN(c2ccccc2)CC1	Pf growth 96h inconclusive
O=C(CSc1nc2ccccc2[nH]1)N/N=C/c1ccncc1	none
Cc1ccc(NC(=O)Cc2ccccc2F)cc1S(=O)(=O)N1CCCCCC1	Pf growth 96h inconclusive, Pf growth 48h inconclusive (no result: Shiga inhibitor, CHX counter-1)
CCn1c(CN2CCOCC2)nnc1SCC(=O)Nc1ccc(C(C)=O)cc1	Pf growth 96h inconclusive, Pf growth 48h inconclusive
Cc1nn(CCCC(=O)Nc2cc(Oc3ccc(F)cc3)cc([N+](=O)[O-])c2)c(C)c1[N+](=O)[O-]	Pf growth 96h inconclusive
O=[N+]([O-])c1cc(-c2ncccn2)cs1	none
CCn1cc([N+](=O)[O-])c(C(=O)Nc2ccn(C34CC5CC(CC(C5)C3)C4)n2)n1	none
CC(=O)Nc1ccc(NC(=O)COC(=O)c2c3c(nc4ccccc24)CCN(Cc2ccccc2)C3)cc1	Pf growth 96h 5.86µM, Pf growth 48h 10.4µM, Shiga inhibitor 22.0 | CHX counter-2 inactive
O=C(Cc1ccc(F)cc1)Nc1cccc2cccnc12	Shiga inhibitor 36 | CHX counter-2 inactive
Cn1cnc(S(=O)(=O)Nc2ccc(OC(F)(F)F)cc2)c1	Pf growth 96h inconclusive, Pf growth 48h inconclusive
O=C(C[n+]1ccc(-c2nnc3n2CCCCC3)cc1)c1ccc(Cl)cc1	none
OCCNc1ncnc2c1ncn2[C@H]1CN(Cc2ccco2)C[C@@H](CO)O1	none (no result: Pf growth 96h, SARS PLpro yeast, Pf growth 48h, Shiga inhibitor, CHX counter-1)
O=C(c1ccco1)N1CCN(CCCCOc2cccc3ccccc23)CC1	Pf growth 96h inconclusive, Pf growth 48h inconclusive, Shiga inhibitor 37.4 | CHX counter-2 inactive
COc1ccc(NC(=O)NNC(=O)c2ccc3ccccc3c2O)c(OC)c1	Shiga inhibitor 26.7 | CHX counter-2 inactive
CCOc1ccccc1NC(=O)C1CC(=O)n2ncnc2N1 (stereo not drawn)	none (no result: Pf growth 48h)
